Laboratory results from the supplement of paper PMC6555819.

Key:
Assay in all cases: PBM binding z-score (relative to random genomic background probes); higher = stronger binding; sequences stand for … in GC…GCGATTGACAGCGTAGAATGAAGG
[1] = system: FXR:RXRa (NR concentration 270 nM, RXRa partner concentration 90 nM)
How it was run: (§1)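 Scanned fluorescence from custom Agilent 4×180K protein-binding microarrays was regression-normalized. Binding z-scores use random background probes as reference. Ligand-free nuclear receptor dimers were incubated on the arrays for 1 h and detected with antibodies against each partner (one per run).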

[2] = system: LXRa:RXRa (NR concentration 270 nM, RXRa partner concentration 90 nM)
How it was run: as §1

[3] = system: LXRa homodimer (NR concentration 270 nM)
How it was run: as §1

[4] = system: LXRb:RXRa (NR concentration 270 nM, RXRa partner concentration 90 nM)
How it was run: as §1

[5] = system: LXRb homodimer (NR concentration 270 nM)
How it was run: as §1

[6] = system: PPARa:RXRa (NR concentration 270 nM, RXRa partner concentration 90 nM)
How it was run: as §1

[7] = system: PPARg:RXRa (NR concentration 180 nM, RXRa partner concentration 90 nM)
How it was run: as §1

[8] = system: PPARg:RXRa 270nM:90nM, anti-RXR (NR concentration 270 nM, RXRa partner concentration 90 nM)
How it was run: as §1

[9] = system: PPARg:RXRa 30nM:10nM, anti-RXR (NR concentration 30 nM, RXRa partner concentration 10 nM)
How it was run: as §1

[10] = system: PPARg:RXRa 90nM:30nM, anti-RXR (NR concentration 90 nM, RXRa partner concentration 30 nM)
How it was run: as §1

[11] = system: PPARg:RXRa DBDmut IVT, anti-RXR (DBD mutation: RXRa K156A/R161A, NR concentration 270 nM, RXRa partner concentration 90 nM)
How it was run: as §1

[12] = system: PPARg:RXRa IVT, anti-PPARg (NR concentration 270 nM, RXRa partner concentration 90 nM)
How it was run: as §1

[13] = system: PPARg DBDmut:RXRa IVT, anti-PPARg (DBD mutation: PPARg1 K132A/R137A, NR concentration 270 nM, RXRa partner concentration 90 nM)
How it was run: as §1

[14] = system: PPARg DBDmut IVT, anti-PPARg (DBD mutation: PPARg1 K132A/R137A, NR concentration 270 nM)
How it was run: as §1

[15] = system: PPARg homodimer (NR concentration 180 nM)
How it was run: as §1

[16] = system: PXR:RXRa (NR concentration 270 nM, RXRa partner concentration 90 nM)
How it was run: as §1

[17] = system: PXR homodimer (NR concentration 270 nM)
How it was run: as §1

[18] = system: RARa:RXR (NR concentration 270 nM, RXRa partner concentration 90 nM)
How it was run: as §1

[19] = system: RARa homodimer (NR concentration 270 nM)
How it was run: as §1

[20] = system: RARb:RXRa (NR concentration 270 nM, RXRa partner concentration 90 nM)
How it was run: as §1

Sequence	PBM binding z-score [1]	PBM binding z-score [2]	PBM binding z-score [3]	PBM binding z-score [4]	PBM binding z-score [5]	PBM binding z-score [6]	PBM binding z-score [7]	PBM binding z-score [8]	PBM binding z-score [9]	PBM binding z-score [10]	PBM binding z-score [11]	PBM binding z-score [12]	PBM binding z-score [13]	PBM binding z-score [14]	PBM binding z-score [15]	PBM binding z-score [16]	PBM binding z-score [17]	PBM binding z-score [18]	PBM binding z-score [19]	PBM binding z-score [20]
ACAGACAGGGGATGAAGGTAACTCAGGCTATCAT	0.0429	-0.217	-0.0262	0.454	0.563	0.414	0.8	-0.0093	-0.0639	-0.0825	-0.0159	0.23	0.918	0.962	0.411	0.126	0.556	-0.0712	0.0686	0.299
CCTACTGGGCCAATGGTCATTGATTCCAATGCTC	-0.623	-0.68	-0.691	-0.531	-0.674	1.86	4.15	5.51	3.81	6.38	3.79	4.11	0.147	-0.523	-0.104	-0.581	-0.689	-0.388	-0.588	0.311
ATCAAAAGGTCGACGAGGTGAGTATACACCGTTT	4.64	3.46	0.265	2.86	0.587	4.82	3.29	3.63	1.47	2.53	0.837	2.54	1.44	1.18	2.16	3.22	0.528	3.88	1.22	4
GCTAGCAGGCCATGTGGGTCACTCAATGACGGGC	-0.267	-0.154	-0.643	-0.292	-1.04	1.58	1.31	1.18	-0.316	0.415	2.25	3.4	-0.133	-0.744	-0.23	0.289	-0.533	0.567	-0.664	1.26
CATCCAAGGTCAAGGTCAGTGAAAGAGACTCGAA	7.77	6.14	2.48	5.1	2.11	6.02	7.17	6.56	3.3	5.45	3.78	5.22	1.93	0.636	4.53	4.84	1.77	5.12	1.98	5.77
TGAATGAGTTTATAAGATCAGGGAACGTTGCAAA	-0.262	-0.382	-0.288	-0.209	-0.337	0.00137	0.119	0.389	0.73	0.5	-0.937	-0.179	0.631	0.748	0.106	0.215	0.318	0.174	0.105	-0.00933
ATCTAAAGGTCGACGAGGTGAGTATACACCGTTT	4.77	4.07	0.832	3.04	0.727	4.38	3.31	3.51	1.21	2.67	0.916	2.35	0.97	0.877	1.81	3.26	0.284	3.76	1.29	3.91
TCTGCAAGGTCAGTTGGTCAGCTAACGAGCTGCC	4.25	2.88	-0.037	2.09	1.17	3.4	1.45	2.47	1.5	1.72	1.67	2.69	0.998	1.09	1.99	2.09	-0.237	2.67	-0.428	4.43
ACTAGCAGGCCAAGTATGGGTCACTCAAACAAAG	0.0234	0.143	-0.148	0.932	-0.854	1.74	0.661	0.755	-0.094	0.375	1.16	1.82	-0.278	-0.249	0.52	0.911	-0.49	1.85	-0.747	1.58
AGAACGAGGGCACGCTGAGTGGATAGCAGAGTAG	0.65	0.494	-0.357	-0.0395	-1.03	1.77	1.99	1.64	0.26	1.29	4.13	3.9	0.715	0.00545	0.149	0.143	-0.338	0.776	-0.364	2.42
CCTGCTATGTCATGGTCAGCTAATCTACAGTATG	0.128	-0.0634	-0.269	-0.0445	-0.226	-0.318	0.0811	-0.104	0.0801	0.346	0.893	0.445	0.205	0.546	-0.0268	-0.217	-0.359	-0.187	-0.218	0.913
CGTCCAAGGTCAGAGACGTCAGTGAATGCCGAGT	4.49	2.77	-0.161	1.87	-0.32	3.7	1.97	2.41	0.132	1.48	2.2	1.74	-0.306	-0.0249	1.43	2.14	0.599	2.75	0.197	4.37
AGAATGAGGTTACCCAAGATCAGGGAAACGCTTG	1.63	5.76	-0.558	2.48	-0.333	3.05	2.29	2.2	0.837	1.49	3.03	2.92	1.56	1.21	0.367	1.58	-0.185	2.03	-0.0633	1.82
CGAACTAGGTCAAGGACAGTGCATCTCCGCACGC	3.37	2.49	0.582	1.38	-0.386	4.35	7.23	6.31	3.38	5.86	8.15	8.09	1.65	0.963	1.3	2.24	0.348	1.94	-0.145	3.97
ACTTTTAGTTGAGACGAGGGCAACCGATAGGTTG	0.762	0.517	-0.32	0.176	0.689	0.546	0.448	0.362	0.289	0.332	0.771	0.663	1.4	1.16	0.208	1.33	0.341	1.59	0.167	1.24
CCTACTGGGCGATCAGGTCATTGATATCAACGTT	0.953	0.548	0.541	0.798	-0.539	1.44	0.524	1.26	0.0672	0.741	1.18	1.66	-0.36	-0.403	0.86	1.29	0.227	1.47	0.157	1.6
GCTAATTGGTCAGTAAAAGGTCACACACCGGTCG	3.55	4.31	5.15	4.41	1.19	4.8	3.38	4.52	2.45	3.96	1.17	3.09	0.371	1.23	3.29	4.83	1.25	5.26	2.18	4.66
CCTTACGGGTCACTGACAGGTTATCGCATTTGGA	5.35	4.35	0.422	3.38	0.0444	5.12	4.53	4.36	1.04	2.96	3.47	3.69	0.381	0.623	2.57	3.78	-0.364	4.93	0.262	4.06
CCGACTGGGTCAGAAAGGTTACCATACCATCCGG	1.8	1.62	-0.0382	1.61	-0.767	3.21	3.13	3.2	0.873	2.2	3.31	3.92	0.245	-0.526	2.08	2.48	0.43	3.17	0.179	3.15
